Counter-ions that a name gives are not always drawn. ± gives the standard deviation of the averaged measurements.

The values below come from the supplement of paper PMC9262897, “Low-cost anti-mycobacterial drug discovery using engineered E. coli” (Nature Communications, 2022).

This test relates to E. coli TESEC Mtb Alr. Put plainly: growth (OD600 after 10 h); higher = more growth (less inhibition). The conditions noted are these: arabinose 10000 nM; compound 0.1 mM; raw OD600 reference: median of DMSO wells 0.264, cell-free background 0.041. How it is done:
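TESEC Mtb Alr E. coli, or the Alr+ wild-type control, in 384-well plates with Prestwick library compounds at 0.1 mM and 1% DMSO, across arabinose induction levels of 1E3 to 1E7 nM. Growth is read as OD600 after 10 h at 37 °C in triplicate biological replicates.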
With `CC(=O)Oc1cccc2c1C(=O)c1c(OC(C)=O)cc(C(=O)O)cc1C2=O` [Diacerein], the growth was 0.161 ± 0.0033. The result for `COc1ccc(-c2cc(=S)ss2)cc1` [Anethole-trithione] reads 0.218 ± 0.019; that for `O=C(O)Cc1ccccc1Nc1c(Cl)cccc1Cl` [Diclofenac sodium], 0.132 ± 0.0064; that for `CCN1CCC[C@H]1CNC(=O)c1c(O)c(Cl)cc(Cl)c1OC` [Raclopride], 0.148 ± 0.017. The result for `COc1ccc(C[C@@H]2c3cc(OC)c(OC)cc3CC[N@+]2(C)CCC(=O)OCCCCCOC(=O)CC[N@@+]2(C)CCc3cc(OC)c(OC)cc3[C@H]2Cc2ccc(OC)c(OC)c2)cc1OC` [Cisatracurium besylate] reads 0.242 ± 0.014.

Turning to `CN(C)CCOC(=O)C(c1ccccc1)C1(O)CCCC1` (centres undefined) [Cyclopentolate hydrochloride], the growth was found to be 0.27 ± 0.01.

In turn, `CCCCOc1ccc(C(=O)CCN2CCCCC2)cc1` [Dyclonine hydrochloride] registered a growth of 0.252 ± 0.0069. As to `CC[C@H]1OC(=O)[C@H](C)[C@@H](O[C@H]2C[C@@](C)(OC)[C@@H](O)[C@H](C)O2)[C@H](C)[C@@H](O[C@@H]2O[C@H](C)C[C@H](N(C)C)[C@H]2O)[C@](C)(O)C[C@@H](C)/C(=N\OCOCCOC)[C@H](C)[C@@H](O)[C@]1(C)O` [Roxithromycin], the growth is 0.04067 ± 0.00015.

Turning to `CCOC(=O)O[C@]1(C(=O)OCCl)CC[C@H]2[C@@H]3CCC4=CC(=O)C=C[C@]4(C)[C@H]3[C@@H](O)C[C@@]21C` [Loteprednol etabonate], the growth was 0.15 ± 0.0072. Next, `c1ccc2c(CC3=NCCN3)cccc2c1` [Naphazoline hydrochloride]: 0.268 ± 0.0057; `O=C(N/N=C/c1ccc([N+](=O)[O-])o1)c1ccc(O)cc1` [Nifuroxazide]: 0.0914 ± 0.0034; `COCCOC(=O)C1=C(C)NC(C)=C(C(=O)OC/C=C/c2ccccc2)C1c1cccc([N+](=O)[O-])c1` (centres undefined) [Cilnidipine]: 0.304 ± 0.028. Next, `CCN(CC)CCOC(=O)c1ccc(N)cc1` [Procaine hydrochloride]: 0.273 ± 0.0077; `COc1cccc(N(C)C(=S)Oc2ccc3c(c2)CCCC3)n1` [Liranaftate]: 0.2888 ± 0.0012. Consider `CC(C)(Sc1cc(C(C)(C)C)c(O)c(C(C)(C)C)c1)Sc1cc(C(C)(C)C)c(O)c(C(C)(C)C)c1` [Probucol], for which the growth came to 0.259 ± 0.0043.

As for `C[C@@H]1[C@H](O)[C@@H](C)/C=C/C=C/C=C/C=C/C=C/C=C/C=C/[C@H](O[C@@H]2O[C@H](C)[C@@H](O)[C@H](N)[C@@H]2O)C[C@@H]2O[C@](O)(C[C@@H](O)C[C@@H](O)[C@H](O)CC[C@@H](O)C[C@@H](O)CC(=O)O[C@H]1C)C[C@H](O)[C@H]2C(=O)O` [Amphotericin B], the growth is 0.27 ± 0.0035. The result for `C[C@@H](O)[C@H]1C(=O)N2C(C(=O)O)=C(S[C@@H]3CN[C@H](C(=O)N(C)C)C3)[C@H](C)[C@H]12` [Meropenem] reads 0.0448 ± 0.0059. The result for `CC1CCc2cc(F)cc3c(=O)c(C(=O)O)cn1c23` (centres undefined) [Flumequine] reads 0.0396 ± 0.00065; that for `O=C1CC2(CCCC2)CC(=O)N1CCCCN1CCN(c2ncccn2)CC1` [Buspirone hydrochloride], 0.2798 ± 0.0023; that for `CC[C@]12CCCN3CCc4c(n(c5ccccc45)[C@@](O)(C(=O)OC)C1)[C@@H]32` [Vincamine], 0.258 ± 0.0043. Next, `N#CC(c1ccc(Cl)cc1)c1c(Cl)cc(-n2ncc(=O)[nH]c2=O)cc1Cl` (centres undefined) [Diclazuril]: 0.0402 ± 0.0002. Turning to `CCOC(=O)[C@H](CCc1ccccc1)N[C@H]1CCc2ccccc2N(CC(=O)O)C1=O` [Benazepril HCl], the growth was found to be 0.0504 ± 0.011. Compound `C[C@H](CCC(=O)O)[C@H]1CC[C@H]2[C@@H]3[C@H](O)C[C@@H]4C[C@H](O)CC[C@]4(C)[C@H]3CC[C@]12C` [Chenodiol] came in with a growth of 0.221 ± 0.0073. In the case of `CC(=O)CC(c1ccccc1)c1c(O)c2ccccc2oc1=O` (centres undefined) [Warfarin], the growth was 0.2271 ± 0.0011. `O=C1CN(/N=C/c2ccc(-c3ccc([N+](=O)[O-])cc3)o2)C(=O)N1` [Dantrolene sodium salt] returned a growth of 0.184 ± 0.003. On to `Nc1nc2c(ncn2COC(CO)CO)c(=O)[nH]1` [Ganciclovir], for which the growth is 0.2718 ± 0.0013. As to `Cc1ccc(C(=O)c2cc(O)c(O)c([N+](=O)[O-])c2)cc1` [Tolcapone], the growth worked out at 0.04323 ± 0.00038.

The compound `Fc1ccc([C@@H]2CCNC[C@H]2COc2ccc3c(c2)OCO3)cc1` [Paroxetine Hydrochloride] displayed a growth of 0.2021 ± 0.0013. Regarding `COc1ccc(CN2CCN(C(c3ccc(F)cc3)c3ccc(F)cc3)CC2)c(OC)c1OC` [Lomerizine hydrochloride], the growth was 0.0765 ± 0.0014.

With `C[C@@H]1C[C@H]2[C@@H]3CCC4=CC(=O)C=C[C@]4(C)[C@@]3(Cl)[C@@H](O)C[C@]2(C)[C@@]1(OC(=O)c1ccco1)C(=O)CCl` [Mometasone furoate], the growth was determined as 0.223 ± 0.011. For the compound `Cc1cccc(Nc2ccncc2S(=O)(=O)NC(=O)NC(C)C)c1` [Torsemide], the growth is 0.257 ± 0.019. The result for `COc1nc(C)nc(Cl)c1NC1=NCCN1` [Moxonidine] reads 0.262 ± 0.0065.

Take `NC(=O)c1cccnc1` [Nicotinamide]: the growth came out at 0.302 ± 0.0031.

Compound `NCCCC(O)(P(=O)(O)O)P(=O)(O)O` [Alendronate sodium] registered a growth of 0.265 ± 0.007. The compound `NNC(=O)c1ccncc1` [Isoniazid] displayed a growth of 0.275 ± 0.0043. Next, `CC(C)OC(=O)C(C)(C)Oc1ccc(C(=O)c2ccc(Cl)cc2)cc1` [Fenofibrate]: 0.245 ± 0.0051; `CCC[C@@H]1C[C@@H](C(=O)N[C@@H]([C@H]2O[C@H](SC)[C@H](O)[C@@H](O)[C@H]2O)[C@@H](C)O)N(C)C1` [Lincomycin hydrochloride]: 0.086 ± 0.003. `CS(=O)(=O)OCCCCOS(C)(=O)=O` [Busulfan] displayed a growth of 0.272 ± 0.0066. The result for `CC[C@H]1OC(=O)C[C@@H](O)[C@H](C)[C@@H](O[C@@H]2O[C@H](C)[C@@H](O[C@H]3C[C@@](C)(O)[C@@H](O)[C@H](C)O3)[C@H](N(C)C)[C@H]2O)[C@@H](CC=O)C[C@@H](C)C(=O)/C=C/C(C)=C/[C@@H]1CO[C@@H]1O[C@H](C)[C@@H](O)[C@@H](OC)[C@H]1OC` [Tylosin] reads 0.0397 ± 0.00017.
